Assay results published in PubChem BioAssay (NCATS).
Inconclusive results are not listed. Values without a mark were called inactive. Calls of active or inactive are those of the source. Calls follow the shape of the dose curve; as a rule, active = well fitted inhibition curve with a large enough effect; inconclusive = small, poorly fitted or top-dose-only effect; inactive = flat fitted curve, though single readings scatter.

system: CRL-7250; assay: Cytotoxic Profiling of Annotated Libraries Using Quantitative High-Throughput Screening (AID 1296008); settings: Five cell lines viability, CellTiter-Glo ATP luminescence, 48-72 h; max response: active compounds read low; also: nearly all actives have a fitted effect of over 60% in size
In short: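 Cytotoxicity was measured as CellTiter-Glo ATP luminescence, read after 10 min at room temperature. Compound treatment of the cells lasted 48 or 72 hr at 37 degrees Celsius in a qHTS format.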
% is scaled to controls: 0 for no effect and ±100 for the full control effect; potency is read from the fitted curve at half-maximal effect.

| Structure (SMILES) | max response | outcome | Potency |
| --- | --- | --- | --- |
| CCCCCN(CCCCC)C(=O)C(CCC(=O)O)NC(=O)c1ccc(Cl)c(Cl)c1 (configuration not stated) | -3.52% | – | – |
| NC(N)=NC(=O)Cc1c(Cl)cccc1Cl | -2.41% | – | – |
| CCN(CC)CCNC(=O)c1ccc(NC(C)=O)cc1 | – | inactive | – |
| O=C(O)CN(CCN(CC(=O)O)CC(=O)O)CCN(CC(=O)O)CC(=O)O | -4.18% | – | – |
| COc1cc(C(=O)OCCCN2CCCN(CCCOC(=O)c3cc(OC)c(OC)c(OC)c3)CC2)cc(OC)c1OC | -12.1% | – | – |
| C[C@@H](O)[C@H]1C(=O)N2C(C(=O)O)=C(SCCN=CN)C[C@H]12 | -15.5% | – | – |
| CC(C)NNC(=O)c1ccncc1 | -3.48% | – | – |
| CC(=O)Oc1cc(C(C)C)c(OCCN(C)C)cc1C | -7.06% | – | – |
| C[N+](C)(C)CCOC(N)=O | 1.41% | – | – |
| CC(C)(C)NCC(O)c1cc(O)cc(O)c1 (configuration not stated) | -15.1% | – | – |
| COC(=O)C1=C(C)NC(C)=C(C(=O)OCCN(C)Cc2ccccc2)C1c1cccc([N+](=O)[O-])c1 (configuration not stated) | – | – | 21.1 µM (active) |
| NC(=O)c1ncn([C@@H]2O[C@H](CO)[C@@H](O)[C@H]2O)c1O | -24.9% | – | – |
